Where “and” joins values, the source holds several entries; their conditions need not be identical. Equal values may be shown once. Calls of active or inactive are those of the source. Rule for the calls: active = hit-call score of the fitted dose curve at least 0.9, where 1 is the maximum; inactive = score below 0.9.

This test is described as follows: BSK_BT_Bcell_Proliferation: Viability Assessment in the BioMAP Diversity Plus: BT Assay for B cell Proliferation (AID 2284227). Particulars: primary human B cells with PBMC. How it is done:
BSK_BT is a cell-based, multiplexed-readout assay that uses B cell and peripheral blood mononuclear cells, a human vascular primary cell co-culture, with measurements taken at 24 hours after chemical dosing in a microplate: 96-well plate.BSK_BT_Bcell_Proliferation is an assay component measured in the BSK_BT assay. It measures protein content, a form of viability reporter, as detected with absorbance signals by Sulforhodamine staining technology.Data from the assay component BSK_BT_Bcell_Proliferation was analyzed at the endpoint, BSK_BT_Bcell_Proliferation, in the positive analysis fitting direction relative to DMSO as the negative control and baseline of activity. Using a type of viability reporter, gain or loss-of-signal activity can be used to understand cellular changes in viability. To generalize the intended target to other relatable targets, this assay endpoint is annotated to the 'cell cycle' intended target family, where the subfamily is 'proliferation'.
The levels of cell surface (or secreted, indicated by the prefix "s") biomarker endpoints were measured by ELISA. Overt cytotoxicity to cells in confluent adherent cultures (all systems other than the BT system) was assessed by measuring total protein levels using sulforhodamine B (SRB) staining in parallel cultures at the time of biomarker measurements, indicated as SRB endpoints. For proliferation assays for adherent cell types, individual cell types are cultured at sub-confluence and relative cell numbers quantified by SRB staining at time points optimized for each system (48 h: 3C and CASM3C systems; 72 h: BT and HDF3CGF systems; 96 h: SAg system). SRB was performed by staining cells with 0.1% SRB after fixation with 10% TCA and reading wells at 560 nm.Viability and proliferation of PBMC (T cells) was quantified by Alamar Blue reduction for the SAg and BT systems. For PBMC viability (referred to as PBMC Cytotoxicity within the assay endpoint names), cells were plated (75,000/well in a 96-well plate) and then chemical samples added for 1 h before addition of activators, SEB and TSST-1 (20 ng/mL final concentration each). Cells were incubated for 90 h. Then, Alamar Blue (20 uL/well) (Invitrogen, Cat DAL1100) was added for 6 h, and the plates were read with a fluorescence microplate reader at 546/580 nm (excitation/emission). For PBMC proliferation, cells were plated and activated as above but incubated for only 16 h prior to addition of Alamar Blue. Plates were read after 6 h.
In the case of `C=CC(=O)NC(C)(C)C`, the result was inactive.
Still for that read-out and setting: then `Nc1cccc(N)n1`, with “inactive”.
As a reminder, the AC50 is the midpoint of the concentration-response curve, whichever way the signal moves. With `CC=C(C)C=CC=C(C)C`, the AC50 was 26.9 µM (active).
Turning to `c1ccc2c(c1)[nH]c1ccccc12`, the result was inactive.
`CC(c1cc(C(C)(C)C)cc(C(C)(C)C)c1O)c1cc(C(C)(C)C)cc(C(C)(C)C)c1O`: the AC50 is 28.1 µM (active).
Turning to `CC(Cl)COP(=O)(OCC(C)Cl)OCC(C)Cl` (stereo not given), the outcome was inactive.
Same read-out and setting: then `CCNc1nc(NC(C)(C)C)nc(OC)n1`, with “inactive”.
The same measure, in the same setting: then `CCC1(C)C(=O)N(Cl)C(=O)N1Cl` (stereo not given), with “inactive”.
Consider `CC/C=C\C/C=C\C/C=C\CCCCCCCC(=O)OC`, for which the AC50 is 21.6 µM (active).
On to `O=C(Cl)c1c(Cl)c(Cl)c(C(=O)Cl)c(Cl)c1Cl`, for which the result was inactive.
For `CCc1cccc(C)c1N(C(=O)CS(=O)(=O)O)C(C)COC` (stereo not given), the outcome was inactive.
Take `C=CC(=O)OCC(C)OCC(C)OCC(C)OC(=O)C=C` (stereo not given): the half-maximal activity concentration (AC50) was 11.5 µM (active).
Take `COc1ccc(C(=O)c2ccccc2)c(O)c1`: the result was inactive.
Still for that read-out and setting: then `Cc1c(O)cccc1O`, with “inactive”; and `O=C(O)C(F)(F)C(F)(F)C(F)(F)C(F)(F)C(=O)O`, with “inactive”.
For the compound `Oc1ccc(/C=C/c2cc(O)cc(O)c2)cc1`, the AC50 was 24.5 µM (active).
For the compound `C=CC(=O)NCOCCCC`, the outcome was inactive.
The same measure, in the same setting: the entry for `CC1=CC=C(C(C)C)CC1` is “inactive”; for `O=C1CCCCCCCCCCCN1` it is “inactive”.
As to `CCCCC1C(=O)N(c2ccccc2)N(c2ccccc2)C1=O`, the outcome was inactive.
As to `CCCCCC1=CCCC1=O`, the outcome was inactive.
The same measure, in the same setting: then `Oc1c(Cl)cc(Cl)c(Cl)c1Cl`, with “inactive”.
Same read-out and setting: then `C=CCCCCCCCCC=O`, with “inactive”.
Consider `COc1ccc(C(=O)/C(Br)=C\C(=O)O)cc1`, for which the AC50 was 25.4 µM (active) and 18.6 µM (active).
`CC1(C)CC(O)CC(C)(C)N1[O]`: the result was inactive.
Same read-out and setting: the entry for `C[N+](C)(C)CCCNS(=O)(=O)C(F)(F)C(F)(F)C(F)(F)C(F)(F)C(F)(F)C(F)(F)C(F)(F)C(F)(F)F` is “inactive”; for `COC(OC)(C(=O)c1ccccc1)c1ccccc1` it is “inactive”.
For `O=C(Oc1ccccc1)c1ccccc1C(=O)Oc1ccccc1`, the AC50 is 26.2 µM (active).
On to `C=CC(=O)OCCCCCCCC(C)C`, for which the outcome was inactive.
Still for that read-out and setting: the entry for `CC(C)c1cccc(C(C)C)c1N` is “inactive”; for `CC(C)[N+](C)(CCOC(=O)C1c2ccccc2Oc2ccccc21)C(C)C` it is “inactive”.
`CC/C=C\CCOC(=O)c1ccccc1O`: the result was inactive.
The same measure, in the same setting: then `CC(C)CCCCCOC(=O)CS`, with “inactive”.
The same measure, in the same setting: then `CCCCCCCCCCCC(C)=O`, with “inactive”; and `CCCCCCC=O`, with “inactive”.
Consider `Fc1ccc(Br)cc1`, for which the outcome was inactive.
Same read-out and setting: the entry for `CCOC(=O)C1=NOC(c2ccccc2)(c2ccccc2)C1` is “inactive”; for `CCOC(=O)/C=C\C(=O)OCC` it is “inactive”; for `CCCCCCCO` it is “inactive”.
As for `C=CC(=O)OCCCCCCOC(=O)C=C`, the AC50 was 13.2 µM (active).
